In all, about 350,000 compounds went through this assay and about 31,000 (8.9%) were called active. Where a call stands in place of a potency, no number is given. Not shown: some 15% with an inconclusive outcome. The sample holds actives, similar compounds and a random draw of the others, so the mix is not that of the screen. Calls come from the whole dose curve; as a rule, active = well fitted inhibition curve with a large enough effect; inconclusive = small, poorly fitted or top-dose-only effect; inactive = no such curve, though single readings can be large or run the other way.
The compounds below were run against Histone-lysine N-methyltransferase EHMT2 (Homo sapiens) (UniProt Q96KQ7) (assay: qHTS Assay for Inhibitors of Histone Lysine Methyltransferase G9a). Details: G9a H3K9 monomethylation, AlphaScreen, 2 h; series mostly up to 59 µM.
Chain of Histone-lysine N-methyltransferase EHMT2 (Homo sapiens) (Q96KQ7 913-1193 limits assumed): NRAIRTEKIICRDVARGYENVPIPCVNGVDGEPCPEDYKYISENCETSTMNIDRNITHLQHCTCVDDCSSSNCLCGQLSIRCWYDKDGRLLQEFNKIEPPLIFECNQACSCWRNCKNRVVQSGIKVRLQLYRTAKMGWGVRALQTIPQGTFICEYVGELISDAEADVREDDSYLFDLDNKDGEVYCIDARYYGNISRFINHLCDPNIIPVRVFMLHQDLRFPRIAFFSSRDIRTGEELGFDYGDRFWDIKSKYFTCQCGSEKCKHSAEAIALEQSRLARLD
Outline: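 AlphaScreen detection with an anti-monomethyl H3K9 antibody quantified product after a 2 h room-temperature reaction containing 500 nM biotinylated H3K9 peptide, 20 µM SAM and 20 nM enzyme, which had been preincubated 15 min with compound.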
`C=CCNC(=S)N1CCc2[nH]c3ccccc3c2C1` was tested, and the Potency was “inactive”. `O=C(c1ccc(OC2CCN(C/C=C/c3ccc(F)cc3)CC2)cc1)N1CCCCC1` was tested, and the activity, negative = inhibition was 4.87% [at 102 µM] (inactive). With `CCCc1[nH]nc2c1C(C1CC=CCC1)C(C#N)=C(N)O2` (stereo not given) the Potency was “inactive”. `O=C1CC(c2cccc(Cl)c2)CC(O)=C1C=Nc1ccccc1` (stereo not given) was tested, and the Potency was “inactive”. For `CCOc1ccc(CC(=O)NCCc2csc3nc(-c4ccccc4F)nn23)cc1`, the Potency was “inactive”. In the case of `CCOc1ccc(Nc2c(S(=O)(=O)c3ccccc3)cnc3ccccc23)cc1`, the Potency is reported as “inactive”. `COc1cc2c(C(=O)N(C)c3cc(Cl)ccc3OC)cn(C)c(=O)c2cc1OC` was tested, and the Potency was “inactive”. For `COc1ccc(-c2nnc(SC(=O)N3c4ccccc4Sc4ccccc43)o2)cc1`, the Potency was 17.8 µM (active). With `COc1ccc(C(=O)NC2CCN(C(=O)Nc3ccc(F)cc3)CC2)cc1` the Potency was “inactive”. `CC(=O)NC12CC3CC(C1)CC(C(=O)N1CCN(S(=O)(=O)c4cccs4)CC1)(C3)C2` was tested, and the activity, negative = inhibition was 5.2% [at 12.7 µM] (inactive). With `CCN(CC)CCNS(=O)(=O)c1ccc(/C=C/C(=O)O)cc1` the Potency was 39.8 µM (active). For `COCCCNC(=O)C1CC(=O)N(CCc2ccc(F)cc2)C1` (stereo not given), the Potency was “inactive”. In the case of `Cc1nn(CC(=O)Nc2nc3ccccc3s2)c(C)c1[N+](=O)[O-]`, the activity, negative = inhibition is reported as 11.1% [at 0.501 µM] (inactive). In the case of `CCCn1c(C2CCCN2c2nc(-c3ccc(C)cc3)cs2)nc2cc(Cl)c(N3CCCCC3)cc21` (stereo not given), the Potency is reported as “inactive”. With `CCN1CCN(c2nc(Nc3cc(OC)ccc3OC)nc(Nc3cc(OC)ccc3OC)n2)CC1` the Potency was “inactive”. With `CCOC(=O)c1c(NC(=O)CN2C(=O)NC3(CCC(C)CC3)C2=O)sc(C)c1CC` (stereo not given) the Potency was “inactive”. In the case of `Cc1ccc2c(c1)N(C(=O)CCC(=O)NCc1ccccc1F)CC(C)O2` (stereo not given), the Potency is reported as “inactive”. With `Cc1onc(-c2ccccc2Cl)c1C(=O)OCc1nnc(-c2ccccc2)o1` the Potency was “inactive”. For `Cc1cc(C)c(S(=O)(=O)N(C)CC(=O)NCC2CCCO2)c(C)c1` (stereo not given), the Potency was “inactive”. In the case of `Cc1ccc(C(=O)NC(=S)NCCN2CCOCC2)cc1`, the Potency is reported as “inactive”. `CCOc1ccc(OCC)c(NC(=O)c2cc(C)nc3c2c(C)nn3-c2cccc(Cl)c2C)c1` was tested, and the Potency was “inactive”. With `O=[N+]([O-])c1cc([N+](=O)[O-])c(Oc2cc(F)cc(F)c2F)cc1NN1CCCCC1` the Potency was 15.8 µM (active). In the case of `O=C(CN1C(=O)c2ccccc2C1=O)NCc1ccc(C(=O)O)cc1`, the Potency is reported as “inactive”. With `CCOC(=O)N1CCN(C(=O)Cc2ccc(-n3c(=S)[nH]c4ccccc4c3=O)cc2)CC1` the Potency was 44.7 µM (active). In the case of `O=C(CCC1CCCC1)N=C1SC2CS(=O)(=O)CC2N1Cc1ccccc1` (stereo not given), the Potency is reported as “inactive”. For `COc1ccc(NS(=O)(=O)c2ccc(F)cc2F)cn1`, the Potency was “inactive”. `COC(=O)c1cc(NC(=O)c2cnc(SC)nc2-c2ccccc2)cc(C(=O)OC)c1` was tested, and the Potency was “inactive”. With `O=C(O)CSCc1nc2ccccc2s1` the Potency was “inactive”. In the case of `CN(C1CCS(=O)(=O)C1)S(=O)(=O)c1ccc2ccccc2c1` (stereo not given), the Potency is reported as “inactive”. In the case of `CC1=C(C(=O)OCc2ccccc2)C(c2ccco2)n2ncnc2N1` (stereo not given), the Potency is reported as “inactive”. With `COc1ccccc1C(=O)NCC(=O)NCCSc1ccc(Br)cc1` the Potency was “inactive”. `CCC(=O)c1ccc(OCC(=O)N(CC)CC2COc3ccccc3O2)cc1` (stereo not given) was tested, and the Potency was “inactive”. For `CC(C)[C@@H]1NC(=O)c2cc([N+](=O)[O-])cc(I)c2NCCC[C@@H](C(=O)NC(CC(=O)O)C(N)=O)NC(=O)[C@H](CO)NC1=O` (stereo not given in full), the Potency was “inactive”. With `Cc1cccc(-n2cc(CN3CCN(C(=O)c4ncn[nH]4)CC3)c(-c3cccc(F)c3)n2)c1` the Potency was “inactive”. `COc1ccc(CN2CCCC(C(=O)N3CCCCC3)C2)cc1` (stereo not given) was tested, and the Potency was 11.2 µM (active). `O=C(CC1SC(N2CCCC2)=NC1=O)Nc1ccc(C(=O)NCCc2ccc(F)cc2)cc1` (stereo not given) was tested, and the activity, negative = inhibition was 9.67% [at 0.501 µM] (inactive). For `CC1(C)CC(=O)C(C=NCCN2CCN(C(=S)Nc3cccc(Cl)c3)CC2)=C(O)C1`, the activity, negative = inhibition was -2.18% [at 0.501 µM] (inactive). With `CCn1cc2nc(SCc3cccc(F)c3)n(CCc3ccccc3)c(=O)c2n1` the Potency was “inactive”. In the case of `Cc1csc2nc(O)c(C(=O)NCCN3CCOCC3)c(=O)n12`, the Potency is reported as “inactive”. For `Cc1ccc(O)c(NC(=O)c2cc(-c3ccco3)on2)c1`, the Potency was “inactive”. For `COc1ccc(NC(=O)CCC(=O)Nc2nnc(C3CCCCC3)s2)cc1`, the Potency was “inactive”. With `NC(=O)c1sc(-c2ccsc2)cc1N` the Potency was 14.1 µM (active). In the case of `O=C(CCS(=O)(=O)c1ccccc1)NC1CCCC1`, the Potency is reported as “inactive”. With `COc1ccc(-n2cnnc2SCC(=O)Nc2cccc([N+](=O)[O-])c2)cc1` the Potency was “inactive”. For `CC(=O)c1ccc(NC(=O)C2CCCN2S(=O)(=O)c2cccs2)cc1` (stereo not given), the Potency was “inactive”. For `COc1cc(/C=N/n2c(C)n[nH]c2=S)ccc1OCc1ccccc1`, the Potency was 2.24 µM (active). In the case of `Cc1ccc(Cl)cc1NC(=O)CCC(=O)N1CC(C)Sc2ccccc21` (stereo not given), the Potency is reported as “inactive”. `COc1ccc(C)cc1NC(=O)CCS(=O)(=O)c1cccc2nonc12` was tested, and the Potency was “inactive”. With `O=[N+]([O-])c1cc(Br)c(O)c(/C=N/Nc2nc3ccccc3s2)c1` the Potency was “inactive”. With `Cc1cc(NC(=O)c2ccc(-c3ccc(Cl)cc3)o2)cc(-c2nc3ncccc3o2)c1O` the Potency was “inactive”. With `CCn1cc(C(=O)N2CCN(c3cc(C)ccc3C)CC2)c(=O)c2cc(S(=O)(=O)N(C)C3CCCCC3)ccc21` the Potency was “inactive”. In the case of `Cc1ccc(NC(=S)N(CCN(C)C)Cc2cccs2)cc1C`, the Potency is reported as “inactive”. `COc1cccc(NC(=O)CN(C)C(=O)/C=C/c2cn(-c3ccccc3)nc2-c2cccs2)c1` was tested, and the Potency was “inactive”. In the case of `CN1CCN(C(CNC(=O)c2ccccc2F)c2ccc3c(c2)OCO3)CC1` (stereo not given), the Potency is reported as “inactive”. For `COc1ccc(-c2nnc3ccc(SCc4ccccc4)nn23)cc1`, the Potency was 70.8 µM (active). `CC(=O)Nc1cccc(C(=O)OCC(=O)Nc2nnc(-c3ccccc3)o2)c1` was tested, and the Potency was “inactive”. `Fc1ccc(OCc2nn3c(Cn4nnc5ccccc54)nnc3s2)cc1` was tested, and the Potency was 11.2 µM (active). With `O=C(Nc1ccccc1)N1CCN(C(=O)Nc2ccccc2)CC1` the activity, negative = inhibition was 6.73% [at 102 µM] (inactive). `Cc1cc(C)cc(NC(=O)N2CCCCCCC2)c1` was tested, and the Potency was “inactive”. In the case of `COC(=O)COc1ccc2c(c1C)O/C(=C\c1ccco1)C2=O`, the Potency is reported as 8.91 µM (active). `COc1ccc(Cl)cc1NC(=O)CSc1nc(-c2cccs2)cc(C(F)(F)F)n1` was tested, and the Potency was “inactive”. With `Cc1nnc(NC(=O)C(c2ccccc2)c2ccccc2)s1` the activity, negative = inhibition was 14.6% [at 102 µM] (inactive). `Cc1nn(C(=O)c2ccoc2C)c(N)c1-c1ccccc1` was tested, and the Potency was 31.6 µM (active). For `O=c1c2ccccc2cnn1Cc1n[nH]c(=S)n1-c1ccccc1F`, the Potency was 31.6 µM (active). With `O=C1Nc2cc(C(=O)N3CCN(c4ccc(F)cc4)CC3)ccc2NC1CSCc1cccc(F)c1` (stereo not given) the Potency was 10 µM (active). `CCCCN(CC)CCCNC(=O)c1nn(C)c2c1CSc1ccccc1-2` was tested, and the Potency was “inactive”. In the case of `CC(Oc1ccc(F)cc1)C(=O)Nc1ccccc1C(=O)NC1CC1` (stereo not given), the Potency is reported as “inactive”. `Nc1cc(C(F)(F)F)ccc1N1CCOCC1` was tested, and the Potency was 50.1 µM (active). `CCCN1CCN(CCCNC(=O)c2ccc3nc(Cc4ccccc4)oc3c2)CC1` was tested, and the Potency was “inactive”. With `Cc1ccc(-c2csc(N3CCN(c4cc5c(cc4Cl)nc(-c4ccncc4)n5CCOCCO)CC3)n2)cc1` the Potency was 50.1 µM (active). With `Brc1cccc(-c2nnn3c2nc(NC2CCCCC2)c2ccccc23)c1` the Potency was “inactive”. `CCOC(=O)N1CCN(C(=O)c2cn(C)c3ccc(S(=O)(=O)N4CCCC4)cc3c2=O)CC1` was tested, and the Potency was “inactive”. `COc1ccc(NC(=O)CSc2nnc(Cc3ccccc3)c(=O)n2N)cc1` was tested, and the Potency was “inactive”. With `CCOC(=O)c1c(SCC(=O)Nc2cccc(C)c2C)nc(=O)[nH]c1C` the Potency was “inactive”. In the case of `COC(=O)c1[nH]c2ccc(Br)cc2c1NC(=O)Oc1ccccc1`, the Potency is reported as 11.2 µM (active). With `CCOC(=O)C1=C(CN2CCCCCC2)NC(=O)NC1c1cccc([N+](=O)[O-])c1` (stereo not given) the Potency was “inactive”. `Cc1ccc(NC(=O)CSc2cccc3cccnc23)c(C)c1` was tested, and the Potency was “inactive”. `CN(C(=O)CC1C(=O)NCCN1Cc1ccc(F)cc1Cl)C1CCCCC1` (stereo not given) was tested, and the activity, negative = inhibition was 0.263% [at 102 µM] (inactive). With `COc1ccc(NS(=O)(=O)c2ccc(C)c(C(=O)NNC(=O)c3csc(N4CCOCC4)n3)c2)cc1` the Potency was “inactive”. `CCN(CC)CCN(C(=O)c1cccc([N+](=O)[O-])c1)c1nc2ccc(OC)cc2s1` was tested, and the Potency was 50.1 µM (active). For `C=CCn1c(SCc2csc(C)n2)nc2scc(-c3ccc(C)o3)c2c1=O`, the Potency was 10 µM (active). With `CN(CC(=O)NNC(=O)CNC(=O)c1ccccc1Cl)S(=O)(=O)c1ccc(Cl)cc1` the activity, negative = inhibition was 4.73% [at 0.501 µM] (inactive). `O=C(NNc1ccccn1)c1ccc(Cl)nc1` was tested, and the Potency was 3.55 µM (active). In the case of `O=Cc1cn(Cc2ccccc2)nc1-c1cccnc1`, the Potency is reported as “inactive”. For `NS(=O)(=O)c1ccc2nc(NC(=O)COc3ccccc3)sc2c1`, the Potency was “inactive”. In the case of `CCNC(=O)N1c2ccccc2Sc2ccccc21`, the Potency is reported as “inactive”. With `CCCC(=O)Nc1ccc2oc(-c3ccc(O)c(Br)c3)nc2c1` the Potency was “inactive”. For `O=C(Nc1ccccc1N1CCN(C(=O)c2ccccc2)CC1)c1ccco1`, the activity, negative = inhibition was -3.56% [at 102 µM] (inactive). With `COc1ccc(-c2nonc2NC(=O)c2oc3ccc(F)cc3c2C)cc1OC` the activity, negative = inhibition was 1.61% [at 102 µM] (inactive). With `Cc1ccc(C)c(CN2C(=O)c3ccccc3S(=O)c3ccc(C(=O)N4CCOCC4)cc32)c1` (stereo not given) the Potency was “inactive”. For `CC(=O)N1CCc2cc(S(=O)(=O)NC3CCCCC3)ccc21`, the Potency was “inactive”. With `COc1ccc(Nc2ccc([N+](=O)[O-])cn2)cn1` the Potency was “inactive”. With `Cc1cc(C)c2oc(C(=O)Nc3c(C(=O)Nc4ccccc4)oc4ccccc34)cc(=O)c2c1` the Potency was “inactive”. With `Cc1csc(SCC(=O)Nc2sccc2C#N)n1` the activity, negative = inhibition was 2.21% [at 102 µM] (inactive). `Cc1c(C)c2ccc(OCC(=O)N3CCC(C(=O)O)CC3)c(C)c2oc1=O` was tested, and the Potency was “inactive”.

From PubChem BioAssay AID504332 (National Center for Advancing Translational Sciences (NCATS), 2011)
Note: nearly all actives have a fitted effect of over 75% in size.
Potency is the fitted concentration of half-maximal effect.
